# Assay results published in article PMC4336329 (PLoS ONE, 2015).
# Hit rate of the full screen: of about 310,000 compounds, about 14,000 (4.5%) showed an effect of 50% or more. The effect is printed as a negative number. The sample as a whole holds a higher share of strong results than the screen did.
# Target: human ether-à-go-go-related gene (hERG) potassium channel (human, UniProt Q12809)
# Test: primary screen, population patch clamp on CHO cells stably expressing hERG; higher = less effect of the substance
# 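Note: peak tail current of the secondary pulse compared with the same well before compound.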
# Chain of human ether-à-go-go-related gene (hERG) potassium channel (Q12809 whole entry, looked up): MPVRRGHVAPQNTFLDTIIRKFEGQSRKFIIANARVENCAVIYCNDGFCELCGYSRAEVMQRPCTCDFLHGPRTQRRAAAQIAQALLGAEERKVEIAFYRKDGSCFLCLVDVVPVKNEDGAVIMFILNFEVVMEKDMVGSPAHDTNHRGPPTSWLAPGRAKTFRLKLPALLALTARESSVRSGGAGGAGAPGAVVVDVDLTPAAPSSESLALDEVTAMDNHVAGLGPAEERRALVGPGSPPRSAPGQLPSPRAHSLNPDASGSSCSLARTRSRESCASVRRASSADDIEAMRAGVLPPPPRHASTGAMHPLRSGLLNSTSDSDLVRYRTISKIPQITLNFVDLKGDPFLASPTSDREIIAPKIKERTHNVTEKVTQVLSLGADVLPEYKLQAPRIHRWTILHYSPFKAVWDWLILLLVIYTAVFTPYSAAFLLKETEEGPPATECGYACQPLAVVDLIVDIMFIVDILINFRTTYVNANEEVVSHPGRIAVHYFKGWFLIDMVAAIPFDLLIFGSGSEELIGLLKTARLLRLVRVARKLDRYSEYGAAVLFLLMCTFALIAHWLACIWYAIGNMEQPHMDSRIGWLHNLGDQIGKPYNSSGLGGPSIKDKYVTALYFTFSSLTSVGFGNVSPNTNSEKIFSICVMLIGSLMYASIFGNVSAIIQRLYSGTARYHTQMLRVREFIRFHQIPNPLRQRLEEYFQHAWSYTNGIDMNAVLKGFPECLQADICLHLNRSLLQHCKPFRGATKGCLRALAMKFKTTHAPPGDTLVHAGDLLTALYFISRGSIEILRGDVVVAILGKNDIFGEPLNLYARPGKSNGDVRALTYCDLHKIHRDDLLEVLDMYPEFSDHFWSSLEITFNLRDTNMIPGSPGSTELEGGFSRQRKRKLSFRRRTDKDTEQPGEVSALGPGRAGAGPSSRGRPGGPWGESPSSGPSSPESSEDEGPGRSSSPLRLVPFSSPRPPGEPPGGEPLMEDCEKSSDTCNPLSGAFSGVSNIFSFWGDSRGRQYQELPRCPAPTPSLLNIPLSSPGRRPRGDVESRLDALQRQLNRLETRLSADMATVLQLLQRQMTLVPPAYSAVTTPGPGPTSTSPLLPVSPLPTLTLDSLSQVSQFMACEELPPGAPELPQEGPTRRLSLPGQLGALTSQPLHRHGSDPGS
row,SMILES,"hERG current change (%, negative = inhibition) at 10uM [%]"
1,CCOCCCNC(=S)Nc1ccc2nc(N3CCN(CC)CC3)cc(C)c2c1,4.36
2,CC1(C)CC2CC(C)(CN2C(=O)c2cc(-c3ccccc3O)on2)C1 (centres unmarked),12.7
3,Cc1ccc2nc(C)cc(Nc3ccc([N+](=O)[O-])cc3)c2c1,-14.4
4,COc1ccc(OCC(=O)N2CCN(C(=O)c3ccc(F)cc3)CC2)cc1,-20.2
5,Cc1cccc(C)c1NC(=O)CN(C)CC(=O)N(C)CC(=O)Nc1ccccc1Br,14
6,O=[N+]([O-])c1cccc(CSc2nc3ccccc3[nH]2)c1,-15.6
7,CC(C)n1cc(CN2CCCC(C(=O)Nc3cccc(-c4cc5ccccc5[nH]4)c3)C2)cn1 (centres unmarked),-46.3
8,Cc1cccc2cc(CN(Cc3cccnc3)C(=O)c3ccccc3F)c(Cl)nc12,-49.6
9,C=CCNc1nc(Nc2ccc([N+](=O)[O-])cc2)nc(OC)n1,-14.1
10,COC(=O)c1c(NC(=O)CN2CCN(Cc3ccc4c(c3)OCO4)CC2)sc(C)c1C.O=C(O)C(=O)O,-28.9
11,CCc1ccc(C2C(=O)c3ccccc3C2=O)cc1,-3.18
12,O=C1CC(N2CCN(c3nc4ccccc4s3)CC2)C(=O)N1c1ccc(F)cc1 (centres unmarked),-53.5
13,N#CC[n+]1cc(-c2ccc(Cl)cc2)n2c1CCC2.[Cl-],5.21
14,CCOc1ccc(-c2noc(-c3cccnc3)n2)cc1OCC,13.7
15,COc1ccc(O)c(C(=O)c2cnc3c(c2)c(-c2ccc(F)cc2)c(C#N)c(=O)n3C)c1,12.6
16,O=C(Nc1cccnc1)c1ccc(Cl)c(Cl)c1,10.3
17,COc1ccc(-n2cc(CN[C@H]3CCCCNC3=O)c(-c3cccc(F)c3)n2)cc1,-64.1
18,CCCn1c(N2CCN(Cc3cccc(C)c3)CC2)nc2c1c(=O)[nH]c(=O)n2C,-53
19,CC(C)C[C@@H](COc1ccccc1)N1CCN(CCc2ccccc2)CCC1=O,-77.5
20,O=C(NCCc1ccccc1)c1c(O)c2cccc3c2n(c1=O)CC3,1.79
21,CCOC(=O)CSc1nc2c(sc3ccc([N+](=O)[O-])cc32)c(=O)n1Cc1ccco1,-32.4
22,CCOc1cccc2sc(N3CCN(C(=O)c4ccc5ncsc5c4)CC3)nc12,2.18
23,COc1ccccc1CNc1nc2nc(C)c(Cl)c(=O)n2[nH]1,-2.39

row,SMILES,"hERG current change (%, negative = inhibition) at 10uM [%]"
1,Nc1nc2ncc(C(=O)c3cc(F)ccc3O)cc2s1,-0.22
2,CCN(CC)CCCNC(=O)c1cc(-c2ccccc2)c(N2CCCCC2)s1,-51.7
3,COc1ccc(NC(=O)CSc2nc3ccccc3c(=O)n2CCCN2CCCCC2)c(OC)c1,-65.7
4,Cn1c(=O)c2c(nc(CN3CCN(Cc4ccccc4)CC3)n2CCN2CCOCC2)n(C)c1=O,-17.6
5,Cc1nn(C)c(C(=O)Nc2ccc(S(=O)(=O)NC34CC5CC(CC(C5)C3)C4)cc2)c1Br,9.77
6,COc1ccc(-c2csc(N(CCCN(C)C)C(=O)c3ccc(C(C)(C)C)cc3)n2)cc1.Cl,18
7,O=C(Cc1cccs1)Nc1ccc(S(=O)(=O)N2CCCCC2)cc1,5.37
8,O=C(CCCSc1nc2ccccc2[nH]1)N1CCN(c2ccc([N+](=O)[O-])cc2)CC1,-79.9
9,COCCCNc1nc(-c2ccc(Cl)cc2)nc2ccccc12,-1.64
10,O=C(NC1CCCCC1)N1CCc2[nH]c3ccccc3c2C1,3.15
11,COc1ccc(/C=N/n2cncn2)cc1Cn1cc([N+](=O)[O-])cn1,-32.1
12,CO/N=C/c1ccc(N2CCOCC2)c([N+](=O)[O-])c1,0.313
13,Cc1ccc(C)c(N2CCN(C(=O)Cn3c(=O)[nH]c4ccsc4c3=O)CC2)c1,-4.12
14,CN(C)S(=O)(=O)c1ccc(Cl)c(NC(=O)CN2CCCCCC2)c1,-24.6
15,COc1ccccc1N1CCN(CC(=O)Nc2ccc(C)c(F)c2)CC1,-23.1
16,O=c1c2ccccc2nc2c3ccccc3c(NCCO)nn12,-7.34
17,O=C(NC1CC2CCC1C2)C1CCN(S(=O)(=O)c2ccc(-c3nn[nH]n3)cc2)CC1 (centres unmarked),14.4
18,CCc1nnc(NC(=O)CCN2C(=O)/C(=C/c3cc(OC)c(OC)c(OC)c3)SC2=S)s1,8.4
19,CCCCc1cc(=O)oc2cc(C)cc(OCC(=O)Nc3cccnc3)c12,26.7
20,O=C(Cc1ccc(F)cc1)NCCS(=O)(=O)N1CCN(c2ccccc2)CC1,5.42
21,CCOC(=O)c1cnc(-n2nc(C)cc2C)nc1NCCO,10.5
22,COc1cc(OC)cc(OC(=O)c2cccc(S(=O)(=O)N3CCN(C)CC3)c2)c1,-14.1
23,O=C(O)c1cccc([N+](=O)[O-])c1C(=O)Nc1cccc2ccccc12,21.9

row,SMILES,"hERG current change (%, negative = inhibition) at 10uM [%]"
1,O=C(O)c1cccnc1SCc1ccccc1,-1.22
2,COc1ccc(CNCc2ccc(C)cc2)c(OC)c1.O=C(O)C(=O)O,-31.3
3,Cc1ccc(C)n1CCN1CCN(C(=O)CC#N)CC1,16.3
4,COc1ccc2c(c1)CCc1c(C(=O)NCCCn3ccnc3)noc1-2,-50.2
5,Cc1cccc(NC(=O)CSc2nnnn2-c2cccnc2)c1,-6.57
6,O=C(CNC(=S)N(CCCN1CCOCC1)Cc1cccs1)NC1CCCCC1,-31.2
7,c1ccc(Cn2nnc3c(N4CCc5ccccc5C4)ncnc32)cc1,-21.5
8,COc1ccc(C2NS(=O)(=O)OCC2C)cc1 (centres unmarked),16.4
9,CCC(OCC(O)CN1CCCCC1)c1ccccc1.Cl (centres unmarked),16.9
10,COc1cc2cc(C)c(SCC(=O)N3CCOCC3)nc2cc1OC,-1.12
11,Cc1nc(N2CCN(C(=O)c3ccco3)CC2)c2c3c(sc2n1)CCCC3,-64.1
12,O=C(Nc1ccc(S(=O)(=O)N2CCOCC2)cc1)c1ccc(Br)o1,-64.8
13,O=C(C[n+]1ccccc1)c1ccc(-c2ccccc2)cc1.[Br-],-21.4
14,CCc1nc(N2CCN(C(=O)c3ccccc3)CC2)c(C#N)c2c1COC(C)(C)C2,-46.5
15,Cc1ccc2c(cnn2C(=O)CCCC(=O)NC(C)c2ccccc2)c1 (centres unmarked),-5.97
16,CC1CCCCN1C(=O)NC1CC(=O)N(c2ccc3c(c2)OCCO3)C1 (centres unmarked),5.7
17,Cc1c(N=C/C=C2\N(C)c3ccccc3C2(C)C)c(=O)n(-c2ccccc2)n1C,-53.7
18,Cc1cc(-n2c(C)cc(C(=O)CSc3nnnn3-c3ccc(Cl)cc3)c2C)no1,-3.04
19,Cc1c(NC(=O)CN2C(=O)c3ccc([N+](=O)[O-])cc3C2=O)c(=O)n(-c2ccccc2)n1C,8.89
20,COc1ccc2c(c1)c(C(=O)N/N=C/c1ccc(Br)cc1)c(C)n2C,-64.1
21,COc1ccc(CCNCc2ccc(SC)cc2)cc1,-73.2
22,Br.O=C(Cn1c(NCCCO)nc2ccccc21)c1ccc(F)cc1,-9.54
23,COc1ccc2ccccc2c1CNCc1ccc(C)cc1.O=C(O)C(=O)O,-69.7

row,SMILES,"hERG current change (%, negative = inhibition) at 10uM [%]"
1,CCN1/C(=C/c2cc[n+](C)cc2)C=Cc2cc(C)ccc21.[I-],-72.2
2,Cc1ccc(C2C3=C(CCCC3=O)Nc3c2c(C)nn3-c2ccccn2)o1 (centres unmarked),1.07
3,Cc1ccc2c(c1)c1ncnc(N3CCc4ccccc4C3)c1n2C,0.68
4,CCCn1cc(CN2CCC(Cc3cccc(F)c3)(C(=O)OCC)CC2)c(C)n1,-67.2
5,O=[N+]([O-])c1ccc2[nH]cc(S(=O)(=O)N3CCN(c4cccc(Cl)c4)CC3)c2c1,16.3
6,COc1ccccc1NC(=O)c1cnc(SC)nc1,19.2
7,COc1ccc(C2N(c3cc(Cl)ccc3OC)C(=O)C3CCCN32)cc1OC (centres unmarked),-4.91
8,COCCCNC(=O)c1ccccc1NS(C)(=O)=O,4.15
9,C#CCSc1nc(-c2ccccc2)cc(C(F)(F)F)c1C#N,7.12
10,CC1(C)Cc2cccc(OCC(=O)Nc3ccccc3N3CCOCC3)c2O1,-10.8
11,Cc1ccccc1CSc1nnc(-c2ccccn2)n1C,-1.96
12,Cc1ccc(S(=O)(=O)N2CCN(c3ccc([N+](=O)[O-])c(Sc4nncn4C)c3)CC2)cc1,-62.3
13,COc1ccc(C(=O)NCCSCc2ccccc2)cc1OC,-5.31
14,COc1ccc(CCN(Cc2cccs2)S(=O)(=O)c2ccc(S(=O)(=O)N(C)C3CCCCC3)cc2)cc1OC,2.56
15,O=C(CN(Cc1ccccc1)C(=O)CCC(=O)Nc1nccs1)NCc1ccc(F)cc1,-1.38
16,COC(=O)C1=C(N)N(c2ccccc2C(F)(F)F)C2=C(C(=O)CCC2)C1c1ccc2c(c1)OCO2 (centres unmarked),20.5
17,CCOc1ccc(S(=O)(=O)N(CC(=O)NCc2cccnc2)c2ccc(F)cc2)cc1,-72.5
18,COc1ccc(CN(C(=O)CNC(=O)c2ccco2)C(C(=O)NC2CCCC2)c2ccco2)cc1 (centres unmarked),-15.9
19,CC(c1ccccc1)C1CC(=O)N(Cc2ccco2)C1=O (centres unmarked),25.9
20,COc1cc(Cl)ccc1OCc1cc(C(=O)NC(C)Cc2cccnc2)no1 (centres unmarked),-30.7
